Pf growth 48h = inhibits P. falciparum growth in the first generation, 48 h | P. falciparum luciferase growth in erythrocytes, 48 h | Potency, µM (doses to about 28.7 µM), inactives show at the top dose activity change, negative = inhibition, most hits filed as inhibitors | 310,000 compounds, 5.9% hits; also: potency is read from the fitted curve at half-maximal effect; % is scaled to controls: 0 for no effect and ±100 for the full control effect
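First compound was added to culture medium, then infected red cells at 0.1% parasitemia and 2% hematocrit (final). After incubation at 37 C under 5% CO2, luciferase detection reagent was dispensed and light output recorded.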
HCMV antiviral = human cytomegalovirus inhibition; 410,000 compounds, 4.5% hits; HFF cells, HCMV-luciferase reporter, 72 h; stronger effect = lower value; activity change, negative = inhibition, % at 57.5 µM; in the data active = activity change below about -60%; inconclusive = no clear call, values can overlap the other calls; inactive = above about -39%; also: % is scaled to controls: 0 for no effect and ±100 for the full control effect
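After 16 h attachment at 37C, HFF cells received test compound and HCMV-luciferase (1 PFU/cell); reporter luminescence read 72 h later, data normalized against buffer-only and known inhibitor Salinomycin.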
Pf growth 96h = P. falciparum growth inhibition at 96 hour, primary screen for plastid delayed-death inhibitors. Potency, µM (series often up to 28.7 µM), without a hit: at the top dose activity change, negative = inhibition, most hits filed as inhibitors. 320,000 compounds, 6.9% hits. P. falciparum luciferase reporter growth, 96 h; also: potency is read from the fitted curve at half-maximal effect; % is scaled to controls: 0 for no effect and ±100 for the full control effect
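Two parasite generations (96 h, 37 C, 5% CO2) of compound exposure in infected erythrocytes (0.05% parasitemia, 2% hematocrit). Luciferase-reporter P. falciparum; decreased luminescence indicates inhibited growth, aimed at apicoplast-acting delayed death.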
Shiga inhibitor = blocks Shiga toxin action in Vero cells; Vero cells, Shiga toxin protein synthesis inhibition reporter; inhibition, % at 38.7 µM; 290,000 compounds, 9.2% hits; AID 2315; in the data active = inhibition mostly above about 28%, no sharp cut-off; inactive = mostly below about 43%; also: 0% is about no effect
CHX counter = affects cycloheximide protein synthesis inhibition readout, counter-screen. cell reporter, cycloheximide protein synthesis inhibition counterscreen. max response, %. AID 2314. 300,000 compounds, 12% hits; in the data active = max response mostly above about 13%, no sharp cut-off; inactive = mostly below about 14%; also: read at 38.3 µM for the half of the compounds with a filed dose; 0% is about no effect
Active calls of the source: *; i = inactive; ? = inconclusive; nt = no result given; + = active, no number; ! = repeats disagree. This is a sample that favours compounds with a hit; in the whole collection about 20% have one here. Unless noted, calls follow the shape of the dose curve; as a rule, active = well fitted inhibition curve with a large enough effect; inconclusive = small, poorly fitted or top-dose-only effect, or another doubt; inactive = no such curve, though single readings can be large or run the other way.

SMILES	Pf growth 48h	HCMV antiviral	Pf growth 96h	Shiga inhibitor	CHX counter
O=C(/C=C\Nc1ccccn1)c1ccccc1	-52.7%	45.6	i	54.9*	17.3
COc1ccc(NC(=O)c2[nH]c(C)c(C(C)=O)c2C)cc1	95.6%	132.8	240.9%	79.2*	42.2*
Cc1ccc(N(CC(=O)Nc2cccc(F)c2)S(=O)(=O)c2cccs2)cc1	nt	-4.3	nt	nt	nt
O=C(CSc1ncnc2c1cnn2-c1cccc(Cl)c1)NCC1CCCO1 (stereo not drawn)	-16.2%	-17.8	-5.7%	16.3	-1.2
CS(=O)(=O)c1ccc(C(=O)OCC(=O)c2ccc(Cl)s2)cc1	20.7%	0.7	28.5%	nt	nt
O=C1c2ccccc2C(=O)N1CCN1CCOCC1	nt	24.2	24.7%	-9.8	-0.4
Cc1ccc(OS(=O)(=O)c2cn(C)c(=O)n(C)c2=O)cc1C	14.9%	-33.6	0.0%	25.1	8.1
COc1ccc(C(CNC(=O)c2cc3c(s2)CCC(C)C3)N2CCOCC2)cc1 (stereo not drawn)	11.7µM*	?	?	nt	nt
COc1ccc(N2CCN(C(=O)c3cccc(NS(=O)(=O)c4cccc(F)c4)c3)CC2)cc1	-7.1%	23.7	?	3.7	-1.7
N/C(=N\OC(=O)CCCOc1ccccc1)c1ccncc1	-15.9%	-33.0	36.0%	18.6	-2.9
COc1cc(NC(=S)NC(=O)c2ccccc2C)ccc1NC(=O)c1cccs1	?	-1.3	-28.8%	5.8	-1.5
CCCn1nc2ccccc2c1P(=N)(N1CCOCC1)N1CCOCC1	11.8%	-9.8	11.7µM*	15.7	11.9
CC(C)n1c(/C=C/c2ccccc2)nc2ccccc21	43.2%	77.2	-10.9%	78.9*	29.9*
COc1ccc(-n2c(N)c(C(=O)Nc3c(C)n(C)n(-c4ccccc4)c3=O)c3nc4ccccc4nc32)cc1	4.65µM*	-26.9	1.65µM*	-4.7	-2.6
CC(=O)Nc1ccccc1-c1ccc(C)o1	34.7%	43.6	61.7%	16.3	16.3*
COc1ccc(CC(=O)NNc2ncnc3c2cnn3C)cc1	24.9%	-32.3	-24.5%	12.2	-2.9
CCOC(=O)c1c(C)[nH]c(C(=O)Nc2ccc(C)c(Cl)c2)c1C	-54.7%	nt	?	103.0*	34.7*
COc1ccc(OC)c(-c2cc(C(=O)Nc3c(C)nn(Cc4ccccc4)c3C)no2)c1	13.1µM*	-28.2	?	-16.1	-2.2
O=C(Nc1cc(S(=O)(=O)Nc2ccccc2Cl)ccc1O)c1cc2c(s1)CCCC2	181.9%	-34.6	0.0%	-6.7	-1.9
Cc1cc(C(=O)COc2ccc(C#N)cc2)c(C)n1C1CC1	?	-34.3	?	nt	nt
O=[N+]([O-])c1cc(/C=N\O)ccc1Oc1ccc(F)cc1	14.1%	2.9	-6.1%	27.4	26.8*
COc1cc(NC(C)CCCNC(C)C)c2ncccc2c1OC (stereo not drawn)	nt	-81.5*	nt	nt	nt
CNc1nc2cnc(Nc3cccc(C(F)(F)F)c3)cc2n1Cc1ccc(OC)c(OC)c1	nt	20.5	nt	nt	nt
O=C(Nc1cccc(NC(=O)c2cccs2)c1)c1ccc2c(c1)OCO2	9.2%	-17.8	0.3%	5.5	10.7
CCc1ccc(CNC(=O)Cn2nc(-c3ccc(Cl)cc3)ccc2=O)cc1	nt	8.9	nt	nt	nt
SMILES	Pf growth 48h	HCMV antiviral	Pf growth 96h	Shiga inhibitor	CHX counter
Cc1cc(C)cc(NC(=O)CCc2nnc3n(C)c(=O)c4sccc4n23)c1	nt	18.4	nt	nt	nt
COc1cccc2cc(-c3cn4c(n3)sc3cc(F)ccc34)c(=O)oc12	nt	-13.3	nt	nt	nt
O=C(CSc1nnc(-c2ccc(Cl)cc2)o1)Nc1ccc(F)cc1	nt	88.0	nt	nt	nt
O=C(CN1CCC(n2nnc3cc(F)ccc32)CC1)N1CCc2ccccc2C1	8.28µM*	-16.8	4.8%	-6.8	-3.6
O=C(NCCc1c[nH]c2ccccc12)C(=O)NCC1OCCN1S(=O)(=O)c1ccccc1 (stereo not drawn)	-1.6%	-4.1	7.7%	35.7	8.4
NNC(=O)Cn1c2ccccc2c2ccccc21	32.7%	2.0	25.0%	-8.9	0.4
COc1ccccc1C(=O)N1CCN(C2CCN(Cc3ccccc3)CC2)CC1	10.6%	16.8	-0.3%	-4.7	43.0*
CC(=O)C12CCCCC1CC1[C@@H]3CC(C)C4=CC(=O)CC[C@]4(C)C3CC[C@@]12C (stereo partly drawn)	?	-80.2*	?	3.0	-0.9
Cc1cc(NC(=O)c2cc(S(=O)(=O)N3CCCCC3)ccc2C)no1	nt	-32.7	nt	nt	nt
NC(=O)c1cc(S(=O)(=O)NCC2CCC(C(=O)Nc3cccc(Cl)c3)CC2)cs1 (stereo not drawn)	nt	-4.8	nt	nt	nt
COc1ccccc1-n1cnc2cc(C(=O)N3CCOCC3)ccc21	9.7%	48.1	9.28µM*	40.7*	25.2*
CCS(=O)(=O)N1CCc2cc(C(=O)NCc3ccc(Cl)cc3)ccc21	nt	-17.6	nt	nt	nt
CCN(CC)c1nc2c3c(nc4c(c3c1C#N)CC(=O)N4c1ccc(Cl)cc1)NC(C)=N2	16.5µM*	0.4	4.65µM*	-14.5	-0.6
Cc1cc(C)c(C)c(S(=O)(=O)NCC(=O)Nc2ccc(F)cc2)c1C	-14.0%	-7.1	-22.8%	-6.8	-0.8
Cc1c(C(=O)N2CCCCC2)c(S(=O)(=O)NCc2ccccc2Cl)c(C)n1C	-10.7%	-22.5	13.1µM*	-2.0	-3.2
FC(F)(F)c1ccc(-c2noc(-c3ccccc3)c2I)cc1	nt	nt	nt	+	45.9*
CCC(=O)N1CCN(c2ccc(NC(=S)NC(=O)C(C)C)cc2)CC1	?	3.4	?	6.9	-0.5
O=[N+]([O-])c1ncccc1OCc1ccc(-c2ccccc2)cc1	-1.6%	-35.1	2.8%	40.8	18.7*
CCOC(=O)c1[nH]c2ccc(OC)cc2c1NC(C)=O	nt	26.3	23.1%	-18.8	-4.6
Cn1cccc1-c1nc2ccc(NC(=O)c3ccco3)cc2[nH]1	39.8%	49.0	23.0%	55.8	43.7*
Cc1c(NC(=O)c2cnn3c(C(F)(F)F)cc(-c4ccco4)nc23)c(=O)n(-c2ccccc2)n1C	nt	-62.4*	?	-12.7	1.6
COc1cc(SC)ccc1C(=O)OCC(=O)NC1CCCC1	0.0%	-18.5	82.5%	112.7*	54.2*
CC(=O)Nc1nc2c(ccc3ccccc32)s1	46.7%	118.6	10.4µM*	19.7	9.9*
CCOC(=O)C1(C)CCN1C(=O)c1ccc(C(F)(F)F)cc1 (stereo not drawn)	nt	10.0	nt	nt	nt
Cc1[nH]c2ccc(C(=O)N3CCCCC3)cc2c1C	158.3%	26.1	14.6%	106.8*	38.8*
COC(=O)COc1c(Cl)cc(Cl)c2ccc(C)nc12	0.0%	9.0	-29.6%	-13.6	-0.6

Screening results: PubChem BioAssay, National Center for Advancing Translational Sciences (NCATS)
